# Source: PubChem BioAssay (Tox21)
# A number with no mark means an inactive call. Where a call stands in place of a potency, no number is given. Active and inactive are the calls of the source. Unless noted, calls come from the whole dose curve; as a rule, active = well fitted curve in the direction sought with a large enough effect in the repeat runs; inconclusive = weak or mixed curves; inactive = no such curve, though single readings can be large; an effect the other way counts as inactive or inconclusive.
# What was measured:
# [1] = qHTS assay to identify small molecule antagonists of the thyroid receptor (TR) signaling pathway - cell viability counter screen (AID 743064); note: nearly all actives have a fitted effect of over 50% in size; note: potency is the fitted concentration of half-maximal effect
# Procedure, shortened: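 Fluorescence from CellTiter-Fluor, added after 23.5 h exposure at 37 °C, reported viability of GH3.TRE-Luc cells co-treated with compound and 1 nM T3. Measured in the same wells as the luciferase TR readout.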
# [2] = qHTS assay to identify small molecule antagonists of the thyroid receptor (TR) signaling pathway (AID 743065); note: nearly all actives have a fitted effect of over 55% in size; note: potency is the fitted concentration of half-maximal effect
# Procedure, shortened: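 Antagonism measured as loss of luciferase signal in GH3 cells stably carrying a TRE-luciferase reporter, co-treated with compound and T3 (1 nM final) for 23.5 h at 37 C. Viability was read in the same well by CellTiter-Fluor.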
# [3] = system: thyroid hormone receptor (rat, GH3 cells); assay: qHTS assay to identify small molecule agonists of the thyroid receptor (TR) signaling pathway (AID 743066; calls by dose curve; note: potency is the fitted concentration of half-maximal effect)
# [4] = qHTS assay to identify small molecule antagonists of the estrogen receptor alpha (ER-alpha) signaling pathway - cell viability counter screen (AID 743074; calls by dose curve;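 note: HEK293 cells carrying ER-alpha-UAS-bla reporter stimulated with 17beta-estradiol; nearly all actives have a fitted effect of over 45% in size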; note: potency is the fitted concentration of half-maximal effect)
# [5] = molecular target: Estrogen receptor (Homo sapiens) (UniProt P03372); assay: qHTS assay to identify small molecule agonists of the estrogen receptor alpha (ER-alpha) signaling pathway (AID 743075; calls by dose curve;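 note: HEK293 GripTite cells with ER-alpha and UAS-driven beta-lactamase reporter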; note: potency is the fitted concentration of half-maximal effect)
# [6] = qHTS assay to identify small molecule antagonists of the estrogen receptor alpha (ER-alpha) signaling pathway using the BG1 cell line (AID 743080; calls by dose curve;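 note: BG1 cells stimulated with 17beta-estradiol alongside compound; nearly all actives have a fitted effect of over 25% in size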; note: potency is the fitted concentration of half-maximal effect)
# Procedure, shortened: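 Luminescence from a 4×ERE-luciferase reporter in BG1-Luc-4E2 cells served as read-out. Cells, pre-cultured 5 days in stripped-serum phenol-red-free medium, were exposed to compound with 17beta-estradiol co-stimulation for 21.5 h at 37 C.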
# [7] = qHTS assay to identify small molecule antagonists of the estrogen receptor alpha (ER-alpha) signaling pathway using the BG1 cell line - cell viability counter screen (AID 743081);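 note: compound given together with 17beta-estradiol as the ER stimulus; nearly all actives have a fitted effect of over 45% in size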; note: potency is the fitted concentration of half-maximal effect
# [8] = molecular target: Aromatase (Homo sapiens) (UniProt P11511); assay: qHTS assay to identify aromatase inhibitors (AID 743083); note: nearly all actives have a fitted effect of over 55% in size; note: potency is the fitted concentration of half-maximal effect
# [9] = qHTS assay to identify aromatase inhibitors - cell viability counter screen (AID 743084);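 note: cells stimulated with testosterone during compound exposure; nearly all actives have a fitted effect of over 55% in size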; note: potency is the fitted concentration of half-maximal effect
# [10] = molecular target: Aryl hydrocarbon receptor (Homo sapiens) (UniProt P35869); assay: qHTS assay to identify small molecule that activate the aryl hydrocarbon receptor (AhR) signaling pathway (AID 743085);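 note: HG2L7.5c1 human HepG2 liver cells with stably integrated DRE-driven firefly reporter; nearly all actives have a fitted effect of over 15% in size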
# Procedure, shortened: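 Cell line HG2L7.5c1 (human hepatoma, 20× DRE-luc). Plated, 5 h 37C, compound/DMSO added, 24 h 37C. CellTiter-Fluor 30 min 37C → fluorescence; then ONE-Glo 30 min RT → luminescence.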
# [11] = molecular target: Peroxisome proliferator-activated receptor gamma (Homo sapiens) (UniProt P37231); assay: qHTS assay to identify small molecule agonists of the peroxisome proliferator-activated receptor gamma (PPARg) signaling pathway (AID 743094; active = well fitted activation curve with a large enough effect in the signal ratio in the repeat runs, not every such curve was filed as active; inconclusive = weak or mixed curves, or effect the other way; inactive = no such curve, though single readings can be large or run the other way; the % refers to the signal ratio)
# Procedure, shortened: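 Agonism was assessed in a beta-lactamase reporter system, HEK293H cells with a stably integrated UAS-bla construct under PPARg control; the 17 h treatment at 37C preceded a 1 h room-temperature FRET substrate read.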
# [12] = qHTS assay for small molecule agonists of the antioxidant response element (ARE) signaling pathway - cell viability counter screen (AID 743203; calls by dose curve; note: nearly all actives have a fitted effect of over 55% in size; note: potency is the fitted concentration of half-maximal effect)
# Procedure, shortened: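 ATP content via CellTiter-Glo luminescence served as the viability measure. Cells: ARE-bla HepG2, 2,000 per well. Exposure: 16 hrs, 37C/5% CO2.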
# [13] = qHTS assay for small molecule activators of the heat shock response signaling pathway - cell viability counter screen (AID 743209); note: nearly all actives have a fitted effect of over 50% in size; note: potency is the fitted concentration of half-maximal effect
# Procedure, shortened: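 Compounds dissolved in DMSO were added to overnight-plated HSE-bla HeLa cells and left 5 h at 37 C. Cell viability was quantified by luminescence using CellTiter-Glo.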
# [14] = qHTS assay for small molecule activators of the heat shock response signaling pathway (AID 743210; active = well fitted activation curve with a large enough effect in the signal ratio in the repeat runs, with a control signal flat, not every such curve was filed as active; inconclusive = weak or mixed curves; the % refers to the signal ratio;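 note: HeLa cells with beta-lactamase reporter driven by heat shock elements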)
# Procedure, shortened: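 Fluorescence from a cleaved B/G FRET substrate (2.5 h, room temp) reports HSE-driven beta-lactamase in HeLa cells treated 5 h at 37 C with DMSO-dissolved compounds.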
# [15] = molecular target: Estrogen receptor (Homo sapiens) (UniProt P03372); assay: qHTS assay to identify small molecule agonists of the estrogen receptor alpha (ER-alpha) signaling pathway using the BG1 cell line (AID 743079); details: BG1Luc4E2 cells, ERE-luciferase agonist, 22 h; activation: at 70.3 µM (top of the series); note: nearly all actives have a fitted effect of over 20% in size; note: potency is the fitted concentration of half-maximal effect
# [16] = qHTS assay to identify small molecule that activate the aryl hydrocarbon receptor (AhR) signaling pathway - cell viability counter screen (AID 743086); note: nearly all actives have a fitted effect of over 45% in size; note: potency is the fitted concentration of half-maximal effect
# Procedure, shortened: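 Cytotoxicity counter screen: CellTiter-Fluor signal (30 min, 37 C) in 4000 HepG2 cells/well carrying the DRE-luciferase reporter, following 24 h compound exposure at 37 C.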
# [17] = molecular target: Peroxisome proliferator-activated receptor gamma (Homo sapiens) (UniProt P37231); assay: qHTS assay to identify small molecule antagonists of the peroxisome proliferator-activated receptor gamma (PPARg) signaling pathway (AID 743191; calls by dose curve; note: nearly all actives have a fitted effect of over 30% in size)
# Procedure, shortened: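 Beta-lactamase reporter under UAS control in HEK293H PPARg-bla cells; compound treatment 17 h at 37C. Read-out: fluorescence intensity after 1 h room-temperature incubation with LiveBLAzer B/G FRET substrate.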
# [18] = qHTS assay for small molecule agonists of the antioxidant response element (ARE) signaling pathway (AID 743202; active = well fitted activation curve with a large enough effect in the signal ratio in the repeat runs, not every such curve was filed as active; inconclusive = weak or mixed curves, or effect the other way; inactive = no such curve, though single readings can be large or run the other way; the % refers to the signal ratio; note: potency is the fitted concentration of half-maximal effect)
# Procedure, shortened: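 Beta-lactamase reporter activity, read as fluorescence intensity, reflects ARE/Nrf2 pathway induction in HepG2 cells after 16 h compound exposure at 37 C; substrate loading was 2 h at room temperature.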
# [19] = qHTS assay to identify small molecule antagonists of the peroxisome proliferator-activated receptor gamma (PPARg) signaling pathway - cell viability counter screen (AID 743194); details: Potency: co-treated with 50 nM rosiglitazone unless noted; note: nearly all actives have a fitted effect of over 55% in size; note: potency is the fitted concentration of half-maximal effect
# Procedure, shortened: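 Viability was measured as CellTiter-Glo luminescence in GeneBLAzer PPARg UAS-bla HEK293H cells. These cells had been exposed 17 h at 37 C to compounds together with rosiglitazone at 50 nM final, with the beta-lactamase readout taken in the same wells.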
# Sequence of Estrogen receptor (Homo sapiens) (P03372 whole entry, looked up): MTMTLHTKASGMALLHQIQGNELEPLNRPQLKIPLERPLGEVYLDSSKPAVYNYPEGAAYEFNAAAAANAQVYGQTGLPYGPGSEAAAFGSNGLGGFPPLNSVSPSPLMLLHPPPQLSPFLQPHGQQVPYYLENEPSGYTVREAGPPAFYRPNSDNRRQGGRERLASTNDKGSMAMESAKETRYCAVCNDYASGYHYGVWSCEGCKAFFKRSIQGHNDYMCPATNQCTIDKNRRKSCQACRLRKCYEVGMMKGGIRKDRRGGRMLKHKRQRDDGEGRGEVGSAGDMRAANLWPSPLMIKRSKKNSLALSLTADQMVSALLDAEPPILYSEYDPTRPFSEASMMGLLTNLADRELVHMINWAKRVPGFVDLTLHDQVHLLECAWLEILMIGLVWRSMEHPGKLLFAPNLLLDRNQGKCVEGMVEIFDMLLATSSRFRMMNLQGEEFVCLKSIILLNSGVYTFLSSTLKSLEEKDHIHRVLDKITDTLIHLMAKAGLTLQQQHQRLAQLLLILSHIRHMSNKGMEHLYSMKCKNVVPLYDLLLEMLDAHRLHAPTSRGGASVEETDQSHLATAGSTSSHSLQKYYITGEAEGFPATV
# Sequence of Peroxisome proliferator-activated receptor gamma (Homo sapiens) (P37231 whole entry, looked up): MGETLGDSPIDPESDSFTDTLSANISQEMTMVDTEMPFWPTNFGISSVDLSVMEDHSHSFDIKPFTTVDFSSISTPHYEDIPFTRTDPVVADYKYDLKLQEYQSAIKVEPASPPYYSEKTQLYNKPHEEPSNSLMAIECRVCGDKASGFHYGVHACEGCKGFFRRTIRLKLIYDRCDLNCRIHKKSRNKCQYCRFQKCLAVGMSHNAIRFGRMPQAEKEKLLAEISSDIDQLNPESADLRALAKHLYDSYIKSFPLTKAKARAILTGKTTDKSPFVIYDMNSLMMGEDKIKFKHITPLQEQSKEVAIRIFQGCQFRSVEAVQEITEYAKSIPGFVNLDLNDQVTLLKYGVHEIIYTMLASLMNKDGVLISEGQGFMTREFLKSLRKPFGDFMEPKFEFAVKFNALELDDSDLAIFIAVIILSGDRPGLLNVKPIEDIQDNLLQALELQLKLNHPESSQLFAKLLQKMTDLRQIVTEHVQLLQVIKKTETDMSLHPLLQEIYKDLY
# Sequence of Aromatase (Homo sapiens) (P11511 whole entry, looked up): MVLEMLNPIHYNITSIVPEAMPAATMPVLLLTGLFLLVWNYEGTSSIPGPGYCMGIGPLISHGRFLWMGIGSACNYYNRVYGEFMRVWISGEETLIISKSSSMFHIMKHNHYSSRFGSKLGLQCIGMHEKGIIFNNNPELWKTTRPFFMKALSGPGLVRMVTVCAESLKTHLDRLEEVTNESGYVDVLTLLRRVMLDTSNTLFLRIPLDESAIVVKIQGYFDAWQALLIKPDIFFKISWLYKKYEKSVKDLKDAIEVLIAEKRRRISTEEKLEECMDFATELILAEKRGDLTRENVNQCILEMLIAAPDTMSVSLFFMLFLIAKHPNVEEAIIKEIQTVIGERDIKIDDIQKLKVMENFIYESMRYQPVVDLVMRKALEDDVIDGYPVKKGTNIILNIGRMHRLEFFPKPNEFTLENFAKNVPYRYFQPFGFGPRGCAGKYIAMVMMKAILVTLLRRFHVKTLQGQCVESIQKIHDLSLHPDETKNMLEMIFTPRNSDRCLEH
# Sequence of Aryl hydrocarbon receptor (Homo sapiens) (P35869 whole entry, looked up): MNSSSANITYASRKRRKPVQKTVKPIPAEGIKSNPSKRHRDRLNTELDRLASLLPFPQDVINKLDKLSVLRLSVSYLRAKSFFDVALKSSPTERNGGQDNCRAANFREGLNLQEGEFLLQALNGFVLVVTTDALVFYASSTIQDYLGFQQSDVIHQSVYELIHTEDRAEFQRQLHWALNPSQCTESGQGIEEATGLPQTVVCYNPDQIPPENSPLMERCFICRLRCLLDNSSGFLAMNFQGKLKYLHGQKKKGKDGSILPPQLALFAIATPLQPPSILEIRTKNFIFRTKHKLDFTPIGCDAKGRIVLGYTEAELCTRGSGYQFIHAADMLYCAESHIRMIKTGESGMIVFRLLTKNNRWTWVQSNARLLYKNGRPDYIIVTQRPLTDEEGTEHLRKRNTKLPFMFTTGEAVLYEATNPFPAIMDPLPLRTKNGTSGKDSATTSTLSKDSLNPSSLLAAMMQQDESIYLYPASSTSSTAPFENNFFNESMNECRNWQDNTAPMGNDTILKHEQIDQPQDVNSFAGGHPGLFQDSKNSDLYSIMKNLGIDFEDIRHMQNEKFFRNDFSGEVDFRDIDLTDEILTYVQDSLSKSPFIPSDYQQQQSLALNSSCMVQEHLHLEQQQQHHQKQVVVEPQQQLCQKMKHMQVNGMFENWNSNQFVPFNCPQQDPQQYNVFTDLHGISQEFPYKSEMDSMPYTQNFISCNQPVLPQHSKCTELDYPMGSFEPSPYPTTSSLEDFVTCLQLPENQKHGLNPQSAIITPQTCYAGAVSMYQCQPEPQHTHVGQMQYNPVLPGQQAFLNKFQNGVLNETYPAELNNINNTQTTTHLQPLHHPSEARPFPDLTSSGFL
Structure (SMILES),Potency [1],Potency [2],Potency [3],Potency [4],Potency [5],Potency [6],Potency [7],Potency [8],Potency [9],Potency [10],Potency [11],Potency [12],Potency [13],Potency [14],Potency [15],Potency [16],Potency [17],Potency [18],Potency [19]
Oc1ccc(Cl)c(Cl)c1,inactive,60200 nM (active),inactive,inactive,60700 nM [inconclusive] (active),inactive,inactive,inactive,inactive,inactive,inactive,inactive,inactive,inactive,,,,,
CCCCc1ccccc1,inactive,inactive,inactive,inactive,inactive,inactive,inactive,inactive,inactive,inactive,inactive,inactive,inactive,,inactive,inactive,,,
CNC(C)(C)Cc1ccccc1,inactive,inactive,inactive,inactive,,inactive,inactive,inactive,inactive,inactive,inactive,inactive,inactive,inactive,,inactive,inactive,inactive,
C=Cc1cccc(CCl)c1,inactive,inactive,inactive,inactive,inactive,inactive,inactive,inactive,inactive,inactive,,inactive,inactive,inactive,inactive,inactive,,55900 nM (active),inactive
N#CCCl,inactive,inactive,inactive,inactive,,inactive,inactive,inactive,inactive,inactive,inactive,inactive,inactive,inactive,28400 nM (active),inactive,inactive,,inactive
C=CCOC(=O)c1ccccc1N,inactive,inactive,inactive,inactive,inactive,inactive,inactive,inactive,inactive,,,inactive,inactive,inactive,inactive,inactive,inactive,inactive,
C=CC(=O)[O][Sn]([CH2]CCC)([CH2]CCC)[CH2]CCC,969 nM (active),611 nM (active),193 nM (active),1100 nM (active),,433 nM (active),5450 nM (active),5450 nM (active),3440 nM (active),inactive,,686 nM (active),3090 nM (active),,,4330 nM (active),,,
C=C(C)C(=O)[O][Sn]([CH2]CCC)([CH2]CCC)[CH2]CCC,433 nM (active),306 nM (active),30.6 nM (active),1740 nM (active),,344 nM (active),1370 nM (active),3860 nM (active),2730 nM (active),inactive,,433 nM (active),1100 nM (active),,,2730 nM (active),,,549 nM (active)
COC(=O)c1ccccc1S(=O)(=O)NC(=O)Nc1nc(C)nc(OC)n1,inactive,inactive,inactive,inactive,,,inactive,inactive,inactive,inactive,,inactive,inactive,inactive,,inactive,,inactive,
CCNS(=O)(=O)C(F)(F)C(F)(F)C(F)(F)C(F)(F)C(F)(F)C(F)(F)C(F)(F)C(F)(F)F,inactive,inactive,inactive,inactive,,,inactive,inactive,inactive,inactive,inactive,,inactive,inactive,,inactive,inactive,,
CN/C(=N\[N+](=O)[O-])NCc1cnc(Cl)s1,inactive,inactive,inactive,inactive,inactive,inactive,inactive,inactive,inactive,inactive,inactive,inactive,inactive,inactive,inactive,,inactive,inactive,inactive
OCC(Br)CBr (stereo unspecified),inactive,inactive,inactive,inactive,inactive,inactive,inactive,inactive,inactive,inactive,inactive,inactive,inactive,inactive,inactive,,inactive,inactive,inactive
CC(C)[C@@H](Nc1ccc(C(F)(F)F)cc1Cl)C(=O)OC(C#N)c1cccc(Oc2ccccc2)c1 (stereo partly specified),inactive,inactive,inactive,inactive,,inactive,inactive,inactive,inactive,inactive,,inactive,inactive,,inactive,inactive,,,
NC1CCC(CC2CCC(N)CC2)CC1 (stereo unspecified),inactive,inactive,inactive,inactive,inactive,inactive,,inactive,,inactive,inactive,inactive,inactive,inactive,inactive,,,inactive,inactive
C=CC(=C)C,inactive,inactive,inactive,inactive,inactive,,inactive,inactive,inactive,,,inactive,inactive,,,inactive,inactive,inactive,
Nc1ccccc1-c1ccccc1,inactive,inactive,inactive,inactive,inactive,,inactive,inactive,inactive,inactive,,inactive,inactive,,,inactive,,,inactive
